Records with an inconclusive call do not appear. Calls of active or inactive are those of the source. The call rests on the fitted dose curve; in most records, active means well fitted inhibition curve with a large enough effect; inconclusive means small, poorly fitted or top-dose-only effect; inactive means flat fitted curve, though single readings scatter.
Tests used:
Experiment in all cases: qHTS profiling for inhibitors of Plasmodium falciparum proliferation (AID 504749); further: nearly all actives have a fitted effect of over 60% in size
Details in all cases: P. falciparum in erythrocytes, SYBR Green DNA, 72 h; series mostly up to 28.7 µM
[1] = system: ATS95
In short: (§1)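 Quantitative HTS: compounds pinned into medium, infected erythrocytes added (0.3% parasitemia, 2.5% hematocrit), 72 h culture at 37 C under 5% CO2. Saponin/Triton lysis with SYBR Green I, overnight RT, then fluorescence read.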

[2] = system: C2A
In short: as §1

[3] = system: CP237
In short: as §1

[4] = system: CP238
In short: as §1

[5] = system: CP250
In short: as §1

[6] = system: CP256
In short: as §1

[7] = system: CP262
In short: as §1

[8] = system: CP265
In short: as §1

[9] = system: CP266
In short: as §1

[10] = system: CP268
In short: as §1

[11] = system: CP269
In short: as §1

[12] = system: CP325
In short: as §1

[13] = system: CP329
In short: as §1

[14] = system: CP335
In short: as §1

[15] = system: Dd2
In short: as §1

[16] = system: ECU
In short: as §1

[17] = system: P93_24
In short: as §1

[18] = system: PAD
In short: as §1

[19] = system: PC26
In short: as §1

[20] = system: SC27B
In short: as §1

Measured: Potency

COC(=O)[C@@H]1[C@@H]2C[C@H]3c4[nH]c5ccccc5c4CCN3C[C@@H]2CC[C@@H]1O
inactive: [1] | [2] | [3] | [4] | [5] | [6] | [7] | [8] | [9] | [10] | [11] | [12] | [13] | [14] | [15] | [16] | [17] | [18] | [19] | [20]

— PubChem BioAssay (NCATS)
